# GALC G270D act – A Novel Cell-Based Assay to Identify Small Molecules for B -Galactocerebrosidase; P54803; 145M-Twi-hGALC-G270D cells (Twitcher mouse brain line with human GALC G270D), HMU-beta-Gal fluorescence, 48 h; Potency, µM (series often up to 57.5 µM), usual class: activators; actives 0.1% (n = 45,000); AID 1159614, 2016; note: potency is the fitted concentration of half-maximal effect; 0% is about no effect; nearly all actives have a fitted effect of over 65% in size
#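 Fluorescence readout: HMU-β-gal cleavage by mutant GALC (0.1 mM final, citrate/phosphate pH 5.2 with 1 mg/mL taurocholate), stopped with carbonate/bicarbonate plus Triton X-100. Cells: murine Twitcher 145M-Twi expressing human G270D GALC; qHTS for activators.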
# TSG101-PTAP inh – qHTS Validation Assay for Inhibitors of HIV-1 Budding by Blocking the Interaction of PTAP/TSG101: Sytravon Library Screen | Tumor susceptibility gene 101 protein (Homo sapiens), Q99816 | Fluorescence polarization, FITC-PTAP peptide/Tsg101, 20 min | Potency, µM (highest dose often 115 µM), actives largely listed as inhibitors | 44,000 tested, under 10 active; note: potency is the fitted concentration of half-maximal effect; 0% is about no effect
#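 Fluorescence polarization binding of Tsg101 binding domain (10 uM final) to FITC-labeled PTAP-motif peptide (50 nM final) in HEPES pH 7.5/NaCl/Tween 20/EDTA/TCEP buffer; 20 min at r.t. Actives by curve class, <25 µM, efficacy <60% inhibition.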
# GPR32 ag – qHTS for Agonists of Human Resolvin D1 Receptor DRV1; Probable G-protein coupled receptor 32 (Homo sapiens), O75388; CHO-K1 GPR32 beta-arrestin PathHunter luminescence, 90 min; zero percent set by DMSO-only wells; activation, % at 76.9 µM; actives 2.5% (n = 48,000); AID 1346428, 2018;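 active = activation of at least 60% and not above a set upper limit, about 1 call in 100 departs from these limits; inconclusive = activation of 40% to 60%, or above that upper limit; inactive = activation under 40%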; note: 0% is about no effect
#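 PathHunter beta-arrestin recruitment in CHO-K1 cells stably expressing ProLink-tagged GPR32. Cells were exposed to compound for 90 min at 37 C, then chemiluminescence was read after 1 h detection at ambient temperature; DMSO served as basal control.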
# B2AR arrestin ag – qHTS assay of beta-arrestin-biased ligands of beta2-adrenergic receptor: NCGC Sytravon Library Screen; HTLA Tango cells, beta-arrestin recruitment, luciferase luminescence, 18 h; Potency, µM (series often up to 46.1 µM), most hits filed as activators; 44,000 tested, under 10 active; Beta-2 adrenergic receptor (Homo sapiens), P07550;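 note: potency is the fitted concentration of half-maximal effect; 0% = DMSO and full agonism = EC100 isoproterenol or metaproterenol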
# Target sequence (P07550 whole entry, looked up): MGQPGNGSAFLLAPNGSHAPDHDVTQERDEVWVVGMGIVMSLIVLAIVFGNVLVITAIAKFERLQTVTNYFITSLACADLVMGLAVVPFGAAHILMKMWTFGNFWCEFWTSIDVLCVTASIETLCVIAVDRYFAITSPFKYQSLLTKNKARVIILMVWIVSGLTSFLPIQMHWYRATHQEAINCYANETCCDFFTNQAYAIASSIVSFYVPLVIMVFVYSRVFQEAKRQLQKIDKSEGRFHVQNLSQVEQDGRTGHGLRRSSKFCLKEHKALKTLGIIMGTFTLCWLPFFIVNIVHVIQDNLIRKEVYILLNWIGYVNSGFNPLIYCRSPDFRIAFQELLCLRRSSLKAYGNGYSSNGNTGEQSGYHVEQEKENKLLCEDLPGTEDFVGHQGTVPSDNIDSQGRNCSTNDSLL
#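 Ligand-induced beta-arrestin recruitment to recombinant beta2-AR is measured via a tTA-driven luciferase reporter in Tango cells after 18 hr compound exposure at 37 degrees C. Concentrations span up to 46 microM.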
# Starred values were filed as active, the others as inactive; i = inactive; ? = inconclusive; . = no result given; ! = a repeat was not active. Sampled rows, rich in hits. Any-hit rate of the full collection: about 2.9%. Unless noted, calls come from the whole dose curve; as a rule, active = well fitted curve in the direction sought with a large enough effect; inconclusive = small, poorly fitted or top-dose-only effect, or another doubt; inactive = no such curve, though single readings can be large; an effect the other way counts as inactive or inconclusive.
SMILES,GALC G270D act,TSG101-PTAP inh,GPR32 ag,B2AR arrestin ag
N#Cc1cccc(NC(=O)CSc2nc3c(cc2C#N)N2CCC3CC2)c1,i,i,21,i
Cc1oc2cc3oc(=O)c(CCC(=O)N4CCCCC4)c(C)c3cc2c1C,.,i,87*,i
CC1Sc2c(C(=O)O)c(=O)c3cc(F)c(N4CCNCC4)cc3n21 (stereo unspecified),i,.,-23,.
O=C(O)c1nn(Cc2ccc(Cl)cc2Cl)c2ccccc12,i,.,64*!,.
O=C(Nc1ccc(Br)cc1C(=O)c1ccccc1)c1ccccc1,i,i,-9,i
CCOC(=O)N1CCN(c2ncc3c(n2)CC(c2ccccc2O)CC3=O)CC1 (stereo unspecified),i,i,76*,i
C[C@H]1O[C@@H](O[C@H]2[C@@H](O)C[C@H](O[C@H]3[C@@H](O)C[C@H](O[C@H]4CC[C@@]5(C)[C@H](CC[C@@H]6[C@@H]5CC[C@]5(C)[C@@H](C7=CC(=O)OC7)CC[C@]65O)C4)O[C@@H]3C)O[C@@H]2C)C[C@H](O)[C@@H]1O,i,.,?,.
C[C@@H]1O[C@@H](O[C@H]2C[C@@H](O)[C@]3(CO)[C@H]4[C@H](O)C[C@]5(C)[C@@H](C6=CC(=O)OC6)CC[C@]5(O)[C@@H]4CC[C@]3(O)C2)[C@H](O)[C@H](O)[C@H]1O,i,.,65*!,.
CC(C)C[C@@H]1[C@H](c2ccccc2)OC(=O)N1CCCN1CCCCCC1,i,.,-6,.
CC(C)(C)CC(C)(C)c1ccc(O)cc1,i,.,116*!,.
O=C(CBr)Nc1ccc(Cl)cc1C(=O)c1ccccc1F,i,.,-7,.
O=C(Nc1ccc(Br)cc1)c1cc(Br)cc(Br)c1O,i,.,82*,.
O=C(CCc1nc(C2=CCN(Cc3cccc(Cl)c3)CC2)no1)Nc1ccccc1F,i,i,70*,i
CN1CCC(N(Cc2ccccc2)c2ccccc2)CC1,i,.,-9,.
CCC(OC(C)=O)C(CC(C)NC)(c1ccccc1)c1ccccc1 (stereo unspecified),i,.,85*,.
O=C(CCl)c1ccc(Cl)cc1Cl,i,.,-56,.
CC(C)(c1ccc(O)cc1)c1ccc(O)cc1,i,.,64*,.
O=c1c(O)c(-c2ccc(O)c(O)c2)oc2cc(O)cc(O)c12,i,.,109*!,.
O=c1c(C2CC(c3ccc(-c4ccc(Br)cc4)cc3)Cc3ccccc32)c(O)sc2ccccc12 (stereo unspecified),i,.,?,.
CC(=O)OC1(c2ccccc2)CCN(CCc2ccccc2)CC1,i,.,85*,.
CCC(=O)C(CCN(C)C)(c1ccccc1)c1ccccc1,i,.,-27,.
N#Cc1cc2c(nc1SCC(=O)Nc1cccc(C(F)(F)F)c1)C1CCN2CC1,i,i,64*,i
CCCCCCCCCC(CC)c1ccc(S(=O)(=O)O)cc1 (stereo unspecified),i,.,101*,.
CC(CC(C#N)(c1ccccc1)C(C)C)N(C)C (stereo unspecified),i,.,-34,.
CC#C[C@]1(O)CC[C@H]2[C@@H]3C[C@H](C)C4=CC(=O)CC[C@]4(C)[C@H]3CC[C@@]21C,i,.,2,.
C[C@]12CC[C@H]3[C@@H](CCC4=CC(=O)CC[C@@]43C)[C@@H]1CC[C@@H]2C(=O)O,i,.,11,.

# High-throughput results as filed in PubChem.
